Assay results published in PubChem BioAssay AID1233 (SRMLSC, 2008).
Potency and affinity values are given separately.

Molecular target: HMG-CoA reductase [Enterococcus faecalis] (UniProt Q9FD70)
Test: inhibitors of E. faecalis class II HMGR, confirmation, biochemical, Enterococcus faecalis (AID 1233);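 note: 0% = full reaction carrier wells and 100% = background wells lacking mevalonate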
Conditions: purified E. faecalis HMGR, NADPH absorbance 340 nm kinetics; series mostly up to 100 µM; inhibition: at the top concentration;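 active = a dose-response curve fit returns a half-maximal inhibitory concentration, extrapolated values included; inactive = the fit returns no such concentration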

inhibition, inactive:
COc1cc(OC)cc(C(=O)NC(C(=O)O)C23CC4CC(CC(C4)C2)C3)c1 (stereo not drawn) -10.5%
CC(C)NC(=S)N=Nc1c(O)[nH]c2ccc(C(C)C)cc12 -12%
C=CCOC(=O)c1sc(NC(=O)c2ccco2)nc1C 1.77%
CC1CN(Cc2cnc(Cl)s2)CC(C)O1 (stereo not drawn) -4.08%
COc1cc(S(=O)(=O)N2CCC(c3nc4ccccc4s3)CC2)ccc1S(=O)(=O)NC1CCCC1 -5.67%
N#CC(c1ccc(Cl)cc1)c1nc2ccccc2nc1C(F)(F)F (stereo not drawn) -0.91%
Cc1nn(-c2cc(N3CCCCCC3)ccc2[N+](=O)[O-])c(=O)c2ccccc12 -0.09%
Cc1nc2c([nH]1)C1(CCN(Cc3ccccc3)CC1)C(C#N)=C(N)O2 10.2%
COc1ccc(N=CC2=C(O)c3ccccc3C2=O)c(OC)c1 -11.6%
COc1cc(Cn2c(=O)oc3ccc(C)cc32)ccc1OC(C)C -4.35%
Cc1ccc(S(=O)(=O)CCC(=O)NCCN2C(=O)S/C(=C\c3ccccc3)C2=O)cc1 -4.26%
CC(C)OCP(=O)(c1ccccc1)c1ccccc1 -1.06%
Cc1cccc(C(=O)N2CCC(=O)N(C(COCc3ccccc3)Cc3ccccc3)CC2)c1 (stereo not drawn) -2.57%
COC(=O)C1=C(CSc2nc3c(cc2C#N)CN(C)CC3)OC(N)=C(C#N)C1c1ccc(F)cc1 (stereo not drawn) -8.53%
CCN(CC)CCCCCOc1ccccc1OC -1.77%
COCC(C)NC(=O)CSc1nc(-c2ccccc2)c(-c2ccccc2)o1 (stereo not drawn) -5.68%
COc1ccc(N2C(=O)C(CN3CCCCC3)C2c2ccccc2)cc1 (stereo not drawn) -6.91%
Cc1cc(=O)[nH]c(SCC(=O)C23CC4CC(CC(C4)C2)C3)c1C#N 0.65%
O=C1CC(c2ccccc2)CC2=C1CN(C1CCCCC1)CN2 (stereo not drawn) -1.51%
CCn1c2ccccc2c2cc(NC(=O)CSc3nnc(-c4ccc(OC)c(OC)c4)n3N)ccc21 0.13%
CCN(C(=O)CCc1nc(-c2ccccc2F)no1)c1cc(OC)ccc1OC -4.63%
CC(C)OCCCNC(=O)Nc1cccc2ccccc12 -0.1%
C/C(=N/NC(=O)c1cc(O)c(O)c(O)c1)c1ccc([N+](=O)[O-])cc1 7.14%
OCC1CCCN(C(=S)Nc2ccc(Nc3ccccc3)cc2)C1 (stereo not drawn) -3.22%
c1ccc(-c2nnc(SCc3nnc(-c4cccs4)o3)o2)cc1 -3.7%
O=C(Nc1cccc(Br)c1)c1ccc2nc(N3C(=O)CCC3=O)sc2c1 -0.95%
O=C(N/N=C/c1cc(Br)cc(Br)c1O)c1cccc(N2CCCC2=O)c1 -8.18%
OCCC1CN(Cc2cccs2)CCN1Cc1ccccc1 (stereo not drawn) -9.42%
COCCCNC(=O)CN(c1cc(Cl)ccc1OC)S(=O)(=O)c1ccc(C)c([N+](=O)[O-])c1 0.76%
Cc1cccc(N/N=C(\C#N)S(=O)(=O)C(C)(C)C)c1 -3%
Cc1ccc(S(=O)(=O)N2CCCC(C(=O)NCCCN3CCCCC3C)C2)cc1 (stereo not drawn) -0.54%
NNc1nc2c(Cl)ccc(Cl)c2s1 -11.5%
Cc1ccc(S(=O)(=O)N2CCN(C(=O)CSc3nnc(-c4ccco4)o3)CC2)cc1 -0.58%
Cc1ccc(C(C(=O)NC(C)(C)C)N(Cc2ccc3c(c2)OCO3)C(=O)c2ccc(CN3CCOCC3)o2)o1 (stereo not drawn) -7.02%
Cc1ccc(N2CCN(C(=O)c3ccccc3NC(=O)/C=C\C(=O)O)CC2)cc1 -3.89%
CC(=O)NCCn1c(SCc2cc(=O)n3cc(Cl)ccc3n2)nc2ccccc2c1=O -10.6%
Cc1cc(N2CCN(c3nc(-c4ccc([N+](=O)[O-])cc4)cs3)CC2)c2ccccc2n1 -5.17%
O=C(Cc1ccc2c(c1)CCCC2)Nc1ccccc1Cl 2.77%
